Measurements taken from PubChem BioAssay AID1159580 (chemical genetic matrix, 2015).
The whole screen tested about 5,500 compounds, of which about 2,000 (36%) were called active. Another 18% or so got no clear call; they are omitted. Cut-off read from the data, not from the text of the source: active = normalized growth mostly below about 0.91 (no sharp cut-off); inconclusive = no clear call, values can overlap the other calls; inactive = mostly above about 0.92. The list shows a part of the results.

Assay: chemical genetic growth profiling, strain panel (AID 1159580);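 note: tested at 20 µM; growth read once vehicle control cultures reached saturation at 30 °C; 1 = growth at the plate median or of vehicle wells; lower values mean less growth of the strain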
Conditions: growth OD

Measured: normalized growth

COc1c2occc2cc2ccc(=O)oc12
inactive: S. cerevisiae deletion strains, locus YJR075W, strain HOC1, active compounds read low 0.976 | S. cerevisiae deletion strains, locus YKL009W, strain mrt4, active compounds read low 0.909 | S. cerevisiae deletion strains, locus YKL068W, active compounds read low 0.996 | S. cerevisiae deletion strains, locus YKL085W, strain MDH1 (second series), active compounds read low 1 | S. cerevisiae deletion strains, locus YKL085W, strain MDH1, active compounds read low 1 | S. cerevisiae deletion strains, locus YKL160W, strain elf1, active compounds read low 0.948 | S. cerevisiae deletion strains, locus YKL190W, strain CNB1, active compounds read low 0.979 | S. cerevisiae deletion strains, locus YKR026C, strain gcn3, active compounds read low 0.983 | S. cerevisiae deletion strains, locus YKR091W, strain srl3, active compounds read low 0.982 | S. cerevisiae deletion strains, locus YLL026W, active compounds read low 0.973 | S. cerevisiae deletion strains, locus YLL041C, strain sdh2, active compounds read low 0.981 | S. cerevisiae deletion strains, locus YLR027C, strain aat2, active compounds read low 0.952 | S. cerevisiae deletion strains, locus YLR039C, strain RIC1, active compounds read low 0.851 | S. cerevisiae deletion strains, locus YLR058C, strain SHM2, active compounds read low 0.988 | S. cerevisiae deletion strains, locus YLR102C, strain apc9, active compounds read low 0.986 | S. cerevisiae deletion strains, locus YLR113W, strain HOG1, active compounds read low 1.08 | S. cerevisiae deletion strains, locus YLR258W, strain gsy2, active compounds read low 0.945 | S. cerevisiae deletion strains, locus YLR262C, strain YPT6 (second series), active compounds read low 0.955 | S. cerevisiae deletion strains, locus YLR262C, strain YPT6, active compounds read low 0.91 | S. cerevisiae deletion strains, locus YLR268W, strain sec22, active compounds read low 0.93 | S. cerevisiae deletion strains, locus YLR330W, strain CHS5, active compounds read low 0.991 | S. cerevisiae deletion strains, locus YLR342W, strain FKS1 (second series), active compounds read low 0.971 | S. cerevisiae deletion strains, locus YLR342W, strain FKS1, active compounds read low 0.965 | S. cerevisiae deletion strains, locus YLR357W, strain rsc2, active compounds read low 1.01 | S. cerevisiae deletion strains, locus YLR370C, strain arc18, active compounds read low 0.914 | S. cerevisiae deletion strains, locus YLR371W, strain rom2, active compounds read low 0.969 | S. cerevisiae deletion strains, locus YLR384C, strain iki3, active compounds read low 0.963 | S. cerevisiae deletion strains, locus YLR418C, strain cdc73, active compounds read low 0.95 | S. cerevisiae deletion strains, locus YML016C, strain PPZ1, active compounds read low 0.987 | S. cerevisiae deletion strains, locus YML124C, strain tub3, active compounds read low 0.996 | S. cerevisiae deletion strains, locus YMR058W, strain fet3, active compounds read low 0.927 | S. cerevisiae deletion strains, locus YMR078C, strain ctf18, active compounds read low 0.974 | S. cerevisiae deletion strains, locus YMR125W, strain sto1, active compounds read low 1.01 | S. cerevisiae deletion strains, locus YMR129W, active compounds read low 0.99 | S. cerevisiae deletion strains, locus YMR205C, strain PFK2, active compounds read low 0.941 | S. cerevisiae deletion strains, locus YMR223W, strain ubp8, active compounds read low 0.924 | S. cerevisiae deletion strains, locus YMR231W, strain pep5, active compounds read low 0.989 | S. cerevisiae deletion strains, locus YMR263W, strain SAP30, active compounds read low 0.942 | S. cerevisiae deletion strains, locus YMR307W, strain GAS1, active compounds read low 0.949 | S. cerevisiae deletion strains, locus YNL067W, strain RPL9B, active compounds read low 0.939 | S. cerevisiae deletion strains, locus YNL071W, strain lat1, active compounds read low 0.947 | S. cerevisiae deletion strains, locus YNL128W, strain TEP1, active compounds read low 0.962 | S. cerevisiae deletion strains, locus YNL153C, strain GIM3, active compounds read low 0.983 | S. cerevisiae deletion strains, locus YNL183C, strain NPR1, active compounds read low 0.971 | S. cerevisiae deletion strains, locus YNL233W, strain BNI4, active compounds read low 0.944 | S. cerevisiae deletion strains, locus YNL248C, strain rpa49, active compounds read low 0.901 | S. cerevisiae deletion strains, locus YNL250W, strain rad50, active compounds read low 0.968 | S. cerevisiae deletion strains, locus YNL271C, strain bni1, active compounds read low 0.983 | S. cerevisiae deletion strains, locus YNL298W, strain CLA4, active compounds read low 0.933 | S. cerevisiae deletion strains, locus YNL322C, strain KRE1, active compounds read low 1 | S. cerevisiae deletion strains, locus YNR049C, strain mso1, active compounds read low 0.962 | S. cerevisiae deletion strains, locus YNR052C, strain pop2, active compounds read low 0.978 | S. cerevisiae deletion strains, locus YOL006C, strain TOP1, active compounds read low 0.79 | S. cerevisiae deletion strains, locus YOL012C, strain htz1 0.845 | S. cerevisiae deletion strains, locus YOL147C, strain pex11, active compounds read low 0.982 | S. cerevisiae deletion strains, locus YOR001W, strain rrp6, active compounds read low 0.958 | S. cerevisiae deletion strains, locus YOR061W, strain CKA2, active compounds read low 0.99 | S. cerevisiae deletion strains, locus YOR069W, strain VPS5, active compounds read low 0.991 | S. cerevisiae deletion strains, locus YOR070C, strain gyp1, active compounds read low 0.956 | S. cerevisiae deletion strains, locus YOR080W, strain dia2, active compounds read low 0.95 | S. cerevisiae deletion strains, locus YOR083W, strain WHI5, active compounds read low 0.914 | S. cerevisiae deletion strains, locus YOR136W, strain idh2, active compounds read low 0.974 | S. cerevisiae deletion strains, locus YOR144C, strain elg1, active compounds read low 0.97 | S. cerevisiae deletion strains, locus YOR231W, strain MKK1, active compounds read low 1.01 | S. cerevisiae deletion strains, locus YOR265W, strain rbl2, active compounds read low 0.963 | S. cerevisiae deletion strains, locus YOR270C, strain vph1, active compounds read low 0.83 | S. cerevisiae deletion strains, locus YOR316C, strain cot1, active compounds read low 1 | S. cerevisiae deletion strains, locus YPL051W, strain arl3, active compounds read low 0.939 | S. cerevisiae deletion strains, locus YPL055C, strain LGE1, active compounds read low 0.938 | S. cerevisiae deletion strains, locus YPL078C, strain atp4, active compounds read low 0.964 | S. cerevisiae deletion strains, locus YPL106C, strain sse1, active compounds read low 0.899 | S. cerevisiae deletion strains, locus YPL240C, strain hsp82, active compounds read low 0.965 | S. cerevisiae deletion strains, locus YPL241C, strain CIN2, active compounds read low 0.959 | S. cerevisiae deletion strains, locus YPL256C, strain CLN2, active compounds read low 1.1 | S. cerevisiae deletion strains, locus YPR119W, strain clb2, active compounds read low 0.998 | S. cerevisiae deletion strains, locus YPR141C, strain kar3, active compounds read low 1.02 | S. cerevisiae deletion strains, locus YPR163C, strain tif3, active compounds read low 0.983 | S. cerevisiae deletion strains, locus YPR167C, strain met16, active compounds read low 1.01 | S. cerevisiae deletion strains, strain wtn01, active compounds read low 0.966 | S. cerevisiae strains, strain wild type, active compounds read low 1
active: S. cerevisiae deletion strains, locus YKR001C, strain vps1, active compounds read low 0.863 | S. cerevisiae deletion strains, locus YLL001W, strain dnm1, active compounds read low 0.874 | S. cerevisiae deletion strains, locus YLR221C, strain rsa3, active compounds read low 0.891 | S. cerevisiae deletion strains, locus YLR320W, strain mms22, active compounds read low 0.833 | S. cerevisiae deletion strains, locus YML032C, strain rad52, active compounds read low 0.876 | S. cerevisiae deletion strains, locus YML120C, strain ndi1, active compounds read low 0.866 | S. cerevisiae deletion strains, locus YNL209W, strain ssb2, active compounds read low 0.923 | S. cerevisiae deletion strains, locus YNL307C, strain MCK1, active compounds read low 0.88 | S. cerevisiae deletion strains, locus YNL322C, strain KRE1 (second series), active compounds read low 0.763 | S. cerevisiae deletion strains, locus YOR106W, strain vam3, active compounds read low 0.701 | S. cerevisiae deletion strains, locus YOR184W, strain ser1, active compounds read low 0.859 | S. cerevisiae deletion strains, locus YOR290C, strain snf2, active compounds read low 0.856
